FAK blocker – inhibitors of human focal adhesion kinase. biochemical FAK kinase activity assay. inhibition, %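 (tested at 7 µM)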. 0.84% of 97,000 active. AID 727; in the data active = inhibition above about 19%
Calb biofilm kill – kills Candida albicans biofilms; C. albicans biofilm + clotrimazole, Alamar Blue; inhibition, % at 6 µM; 0.14% of 85,000 active; AID 834;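 active = inhibition above 20%; inactive = inhibition below 20%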;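 also: preformed 24 hr biofilms exposed to compound for 48 hr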
ERa coact inh – blocks coactivator binding to human estrogen receptor alpha. P03372. inhibition, % at 25.6 µM. TR-FRET ER-alpha LBD / SRC-1 peptide, estradiol-bound. 1.7% of 86,000 active; in the data active = inhibition above about 50%
Smad3 inh – blocks human Smad3 binding to FoxH1 peptide. P84022. TR-FRET Smad3/Dy647-FoxH1 peptide binding, europium anti-His. inhibition, % at 25 µM. 0.29% of 88,000 active. AID 630;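 active = compounds that reduce the energy-transfer binding signal between the protein and its labelled peptide by more than half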
Target sequence (P84022 whole entry, looked up): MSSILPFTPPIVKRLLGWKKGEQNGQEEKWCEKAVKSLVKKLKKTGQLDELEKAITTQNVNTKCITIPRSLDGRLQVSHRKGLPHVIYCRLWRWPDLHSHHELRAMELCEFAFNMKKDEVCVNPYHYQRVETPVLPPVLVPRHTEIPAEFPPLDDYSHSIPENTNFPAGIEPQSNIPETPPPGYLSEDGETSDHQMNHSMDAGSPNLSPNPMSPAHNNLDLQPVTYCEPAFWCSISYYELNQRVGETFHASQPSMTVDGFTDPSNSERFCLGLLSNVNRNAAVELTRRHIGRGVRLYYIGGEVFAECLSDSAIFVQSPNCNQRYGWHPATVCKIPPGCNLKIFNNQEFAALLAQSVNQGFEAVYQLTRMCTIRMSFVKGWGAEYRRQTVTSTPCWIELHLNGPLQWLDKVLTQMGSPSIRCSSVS
ERa coact pot – enhances coactivator binding to human estrogen receptor alpha; P03372; TR-FRET ERalpha-LBD/SRC-Cy5 coactivator binding, 2 h; 100 = basal binding, no effect; coactivator binding (% of control), % at 25.6 µM; 1.3% of 86,000 active; AID 639; in the data active = activity above about 200%;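 also: binding measured in presence of low estradiol as agonist stimulus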
ERb coact inh – blocks coactivator binding to human estrogen receptor beta; TR-FRET ER-beta LBD / SRC1-Cy5 peptide binding; receptor agonist-loaded with 1 µM estradiol; 1.3% of 86,000 active; Q92731; inhibition, % at 25.6 µM;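 active = compounds whose percent inhibition of the receptor-coactivator binding signal exceeds about 50% in the single-dose screen, limit read from the data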
Numbers stand for hits; – = inactive; · = not tested or not shown; [ ] = remark or other dose. Rows were chosen to be rich in hits. Some 3.3% of all compounds tested hit in one or more screens of this group.

SMILES | FAK blocker | Calb biofilm kill | ERa coact inh | Smad3 inh | ERa coact pot | ERb coact inh
O=c1[nH]c2cc3c(cc2cc1C(c1nnnn1Cc1ccccc1)N1CCCCCC1)OCCO3 (centres undefined) | – | – | – | – | 246[fluorescence artefact?] | –
COCCNC(=O)C(OC(=O)CC1Sc2ccccc2NC1=O)c1ccncc1 (centres undefined) | – | – | – | – | – | –
COc1cccc(NC2c3ccccc3C(=O)N2Cc2ccco2)c1 (centres undefined) | – | – | – | – | – | –
CCCOC(=O)c1c(NC(=O)CSc2nc(-c3ccco3)cc(C(F)(F)F)n2)sc(C(=O)OC)c1C | – | – | – | – | – | –
COc1ccc(NC(=O)c2cc(Cl)ccc2NC(=O)c2ccco2)c(OC)c1 | – | – | – | – | 217[fluorescence artefact?] | –
S=C(N=Nc1ccccc1)NNc1ccccc1 | · | – | – | – | – | –
CCOC(=O)C1=C(O)/C(=C/c2ccc(C)o2)SC1=NC(=O)c1ccccc1C | – | – | 64[fluorescence artefact?] | – | – | –
O=C(O)c1cccc(OCCO)c1 | · | · | · | – | · | ·
CCc1cccc(CC)c1-n1c(SCc2cc(=O)n3ccsc3n2)nnc1-c1cccnc1 | – | – | – | – | – | –
N#Cc1cc(Sc2ccccn2)c(Sc2ccccn2)cc1C#N | – | – | – | – | 213.5 | –
CCOc1ccccc1NC(=O)Cn1nnc(-c2ccc(OCC)c(OCC)c2)n1 | – | – | 53[fluorescence artefact?] | – | – | –
CC(C)CCC[C@@H](C)[C@@H]1CC[C@@H]2[C@H]3CC[C@H]4C[C@@H](N)CC[C@]4(C)[C@@H]3CC[C@]21C | · | · | · | – | · | ·
COc1nc2ccccc2cc1-c1noc(-c2cccnc2)n1 | · | – | – | – | 215[fluorescence artefact?] | –
CCCSc1nnc(NC(=O)c2sc3nc(-c4cccs4)ccc3c2N)s1 | – | · | · | · | · | ·
Cc1ccc(C(C)C)c(OCC(O)CN2CC(C)OC(C)C2)c1 (centres undefined) | – | – | – | – | – | 51[fluorescence artefact?]
CCOc1cccc2cc(-c3nnc(NCc4ccco4)s3)c(=O)oc12 | – | – | 53.1 | – | – | –
CCCCCOC(=O)CSc1nnc(-c2ccccc2)c(=O)[nH]1 | – | · | · | · | · | ·
Nc1ccc(-c2nc3ccccc3[nH]2)cc1 | – | – | – | – | – | –
Cc1cccc(Cn2cnc3ccccc32)c1 | – | – | – | – | – | –
CCOc1cccc(C2C(C(=O)c3ccco3)=C(O)C(=O)N2Cc2ccncc2)c1 (centres undefined) | – | – | – | – | – | –
CC(C)CCNC(=O)C(c1cccnc1)N(CCc1ccccc1)C(=O)Cn1nnc2ccccc21 (centres undefined) | – | – | – | 55 | – | –
CCOc1ccc2nc(NCCNC(=O)Nc3cccc(C)c3)c(C#N)cc2c1 | – | – | 51[fluorescence artefact?] | – | – | –
CCc1ccccc1NC(=O)N1CCC(NC(=O)C(Cc2ccc(OC)c(OC)c2)NC(C)=O)CC1 (centres undefined) | – | – | – | – | – | –
O=C(Nc1ccccc1)c1[nH]ncc1[N+](=O)[O-] | – | · | · | · | · | ·
Cc1cccc(NC(=O)CSc2nnc(-c3ccco3)c(-c3ccco3)n2)c1C | – | – | 74[fluorescence artefact?] | – | – | 77[fluorescence artefact?]
SMILES | FAK blocker | Calb biofilm kill | ERa coact inh | Smad3 inh | ERa coact pot | ERb coact inh
Cc1cccc(NC(=O)Cn2nnc(-c3cccs3)n2)c1C | – | – | – | – | – | –
COc1cccc2cc(-c3cn4cccc(C)c4n3)c(=O)oc12 | – | · | · | · | · | ·
CC(C)Cn1c(N)c(C(=O)CSc2nnnn2-c2ccc(Cl)cc2)c(=O)n(C)c1=O | · | – | – | – | 326.9 | –
CC1CCc2nc(NC(=O)CSc3nc4ccccc4o3)sc2C1 (centres undefined) | – | – | – | – | – | –
O=C1C2CC=C(Cl)CC2C(=O)N1CCCCCCN1C(=O)C2CC=C(Cl)CC2C1=O (centres undefined) | – | – | 56 | – | – | –
Cc1nn(CCOc2ccccc2)c(=O)n1-c1c(F)cccc1F | – | · | · | · | · | ·
COc1ccc(NC(=O)[C@@H]2[C@@H]3C(=O)N(C4CCCCC4)C(=O)[C@@H]3C3c4ccccc4C=CN32)cc1 (some centres undefined) | – | – | – | – | – | –
O=c1[nH]c2ccc(Br)cc2c(-c2ccccc2)c1N1CCOCC1 | – | – | – | – | 429[fluorescence artefact?] | –
Cc1ccc(F)cc1NC(=O)c1cccc2nccnc12 | – | – | – | – | 370 | –
Cc1ccc(C(=O)OCc2cn3ccccc3n2)cc1 | · | · | – | – | – | –
O=C(N/N=C/c1cccc(Oc2ccc([N+](=O)[O-])cc2[N+](=O)[O-])c1)c1cncc(Br)c1 | – | – | 96 | – | – | –
CCNC(=O)CSc1ncnc2sccc12 | – | – | 66[fluorescence artefact?] | – | – | –
CCCN1CCN(CCCNC(=O)Cn2nc(-c3ccccc3)ccc2=O)CC1 | – | – | – | – | – | –
O=C(Nc1cccc(-c2cc3ccccc3oc2=O)c1)c1ccc(Br)o1 | – | – | – | – | – | –
O=C(COC(=O)Cc1ccsc1)NCC1CCCCC1 | – | · | · | · | · | ·
O=C(Nc1nc(-c2ccncc2)cs1)c1ccco1 | – | – | 98.0[fluorescence artefact?] | – | – | –
N[C@@H](CSC(=O)c1ccccc1)C(=O)O | · | · | · | – | · | ·
CC1(c2ccc3noc(-c4ccc(F)cc4)c3c2)OCCO1 | – | – | – | – | – | –
Oc1c(Cl)cc(Cl)cc1Sc1cc(Cl)cc(Cl)c1O | · | – | 96.8 | – | – | 93.0
N#CC1=C(N)SC(N)=C(C#N)C1CCC1CCCCC1 | – | – | – | – | 242 | –
Cc1cc(NC(=O)CSc2nnc3c(C)cc4cc(C)c(C)cc4n23)no1 | – | – | 74.3[fluorescence artefact?] | – | 241.0[fluorescence artefact?] | –
CCCn1c(N)c(C(=O)CSc2nnnn2-c2ccc(O)cc2)c(=O)n(C)c1=O | – | 83.4 | – | – | – | –
CC(=O)O[C@H]1CC[C@@]2(C)C(=CC[C@@H]3[C@H]4CC[C@@H]([C@H](C)C(=O)O)[C@]4(C)CC[C@H]32)C1 | · | · | · | 52 | · | ·
O=c1oc2ccccc2n1Cc1ccccc1Cl | · | 21 | – | – | – | –
CN(Cc1ccccc1)C(=O)[C@H]1CCC(=O)N1Cc1ccco1 | – | – | – | – | – | –
SMILES | FAK blocker | Calb biofilm kill | ERa coact inh | Smad3 inh | ERa coact pot | ERb coact inh
Nc1ccc2nc3n(c(=O)c2c1)CCC3 | · | – | – | – | 215 | –
CC(C)CO/C(=N/S(=O)(=O)c1ccccc1)c1ccccc1 | – | 73 | – | – | – | –
O=C(Nc1ccc(Cl)cn1)c1ccc2ccccc2n1 | – | – | – | – | – | –
O=C(COc1ccc2c(c1)OCO2)Nc1ccc2c(c1)oc1ccccc12 | – | – | 51[fluorescence artefact?] | – | – | –
Cc1cc(=O)oc2c(CN3CCC(C)CC3)c(O)c(Cl)cc12 | – | – | 67 | – | – | 69[fluorescence artefact?]
CCOc1nc(C)ccc1-c1noc(-c2ccccc2OC)n1 | – | – | – | – | – | –
CCOC(=O)C1=C(C)NC2=C(C(=O)CCC2)C1c1cccs1 (centres undefined) | – | – | – | – | – | –
O=c1c(-c2nc3ccccc3s2)cccn1Cc1ccc(Cl)c(Cl)c1 | – | · | · | · | · | ·
O=c1[nH]c(SCc2cccc([N+](=O)[O-])c2)nc2nc[nH]c12 | · | · | · | – | · | ·
O=C(NC1CCCC1)c1ccc2nc[nH]c2c1 | – | – | – | – | – | –
Cc1nnc2sc(-c3ccc(NC(=O)c4ccc(-c5ccc(Br)cc5)o4)cc3)nn12 | 21 | – | 69 | – | – | –
COC(=O)c1ccc2c(c1)NC(=O)C1CCCN21 (centres undefined) | · | – | 81[fluorescence artefact?] | 56[fluorescence artefact?] | – | –

Screens deposited in PubChem BioAssay by several laboratories.
